MARV entry inh: blocks Marburg virus binding to or entry into cells. Potency, µM (top dose mostly 37.8 µM), hits mostly inhibitors. Marburg virus pseudotyped entry inhibition, cell reporter. AID 540276. 300,000 compounds, 1.8% hits; calls by dose curve; tested in HEK293 cells
HCMV inh: blocks human cytomegalovirus replication | HFF cells, HCMV-luciferase reporter, 72 h; hits give low values | activity change, negative = inhibition, % at 57.5 µM | 410,000 compounds, 4.5% hits; in the data active = activity change below about -60%; inconclusive = no clear call, values can overlap the other calls; inactive = above about -39%
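Cell-based, HFFs, 1000 cells/well, 16 h 37C; cpds in DMSO + HCMV-luc, MOI 1 PFU/cell; 72 h 37C; OneGlo luminescence after 5 min RT; norm. to buffer vs Salinomycin 10uM.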
FMDV antiviral: antivirals against foot and mouth disease virus; FMDV antiviral cell-based qHTS; Potency, µM (highest dose often 57.9 µM), hits mostly inhibitors; 410,000 compounds, 1.2% hits; AID 1159524; calls by dose curve; tested in HEK293T cells; also: read-out not given here; nearly all actives have a fitted effect of over 45% in size
LASV entry inh: inhibitors of Lassa virus binding or cell entry | Lassa virus pseudotype entry inhibition, cell reporter | Potency, µM (series often up to 37.9 µM), hits mostly inhibitors | 300,000 compounds, 1.2% hits; calls by dose curve; tested in HEK293 cells; also: nearly all actives have a fitted effect of over 50% in size
Each line names hits and unclear results; the compound was inactive in the other large screens; ! = not confirmed by another sample. Sampled rows, rich in hits. Any-hit rate of the full collection: about 6.2%.

Cc1nc2ccccc2c(=O)n1-c1ccccc1C(F)(F)F	none (no result: FMDV antiviral)
COc1ccccc1NC(=O)c1oc2ccccc2c1NC(=O)c1ccccc1C(F)(F)F	MARV entry inh inconclusive, LASV entry inh inconclusive
O=C(c1ccco1)N1CCN(C(=O)c2snc3ccc(Cl)cc23)CC1	none
Cc1cccc(NC(=O)CSc2nc3ccc(NC(=O)COc4ccccc4F)cc3s2)c1	FMDV antiviral inconclusive
COc1cc(Cl)c(NS(=O)(=O)c2ccc3c(c2)CC(C)N3C(=O)C2CCC2)c(OC)c1 (stereo not given)	HCMV inh -86, FMDV antiviral inconclusive, LASV entry inh inconclusive (no result: MARV entry inh)
Cc1ccc(S(=O)(=O)N2CCN(c3ncnc4c3cnn4-c3ccccc3)CC2)cc1	none
O=C(Nc1cccnc1)c1cccc(-c2cc3ccccc3oc2=O)c1	none
CCOC(=O)C(CC)(CCC(=O)O)c1csc(Nc2ccc(C)cc2)n1 (stereo not given)	none
COc1ccc(/C=N/NC(=O)c2ccoc2C)cc1COc1ccc(Cl)cc1	MARV entry inh inconclusive, FMDV antiviral 22µM, LASV entry inh inconclusive
C#CC[N+](C)(C)CC#Cc1ccc(Cl)cc1	HCMV inh -94
COc1ccc(-c2noc(CSc3nnc(Cc4ccccc4)n3-c3ccccc3)n2)cc1OC	LASV entry inh 6.3µM
COc1cccc(CC2(CO)CCN(Cc3cnc(N4CCOCC4)s3)CC2)c1	MARV entry inh inconclusive, FMDV antiviral inconclusive
COc1ccccc1N1CCN(C(=S)Nc2ccc(S(=O)(=O)N3CCOCC3)cc2)CC1	MARV entry inh inconclusive, FMDV antiviral 25µM, LASV entry inh inconclusive
Cc1cc(C)cc(Oc2coc3cc(OC(=O)c4cccnc4)ccc3c2=O)c1	none
COc1ccccc1C(CNC(=O)CNC(=O)c1cccc(Cl)c1)N1CCCC1 (stereo not given)	MARV entry inh 7.08µM
Cc1cccn2cc(CNS(=O)(=O)c3cccc(F)c3)nc12	none (no result: MARV entry inh, LASV entry inh)
Cc1nc([N+](=O)[O-])c(Br)n1CC(=O)c1cccc([N+](=O)[O-])c1	MARV entry inh inconclusive, FMDV antiviral 31.6µM
CCOc1ccccc1NC(=O)c1sc2nc(-c3ccc(OC)cc3)ccc2c1N	MARV entry inh inconclusive, HCMV inh -95, LASV entry inh inconclusive
COc1cc2cc(CN(CCc3ccccc3C)C(=S)NCCCN(C)C)c(=O)[nH]c2cc1OC	MARV entry inh inconclusive, LASV entry inh inconclusive
Cc1nnc2n(c1=O)C(CS(=O)(=O)c1ccccc1)CS2 (stereo not given)	none
CN(C)C(=O)Cn1c(SCC(=O)NCc2ccc3c(c2)OCO3)nc2ccccc21	none
CC(C)(C)c1ccc(OCC(=O)NCCN2CCOCC2)cc1	none
Nc1cc2nc3ccccc3oc-2cc1=O	HCMV inh -91 (no result: MARV entry inh, LASV entry inh)
CCOc1ccc(CN(C)c2nc(-c3cccnc3)nc3ccccc23)cc1OC	MARV entry inh inconclusive, FMDV antiviral 25µM (no result: LASV entry inh)
COC(=O)CSc1ncnc2scc(-c3ccccc3)c12	none
CCOC(=O)C1=C(CN2CCN(c3ccc(C)cc3C)CC2)NC(=O)NC1c1ccc(OC)cc1 (stereo not given)	HCMV inh -81.6, FMDV antiviral inconclusive, LASV entry inh inconclusive (no result: MARV entry inh)
Clc1cccc(CNc2nnnn2-c2ccccc2)c1	MARV entry inh inconclusive, HCMV inh -84
C/C(=N\NC(=O)c1cc(C)nc2ccc(C)cc12)c1ccncc1	none (no result: MARV entry inh, LASV entry inh)
Cc1cccc(N(CC(O)Cn2c3ccccc3c3ccccc32)S(=O)(=O)c2ccc(F)cc2)c1 (stereo not given)	MARV entry inh inconclusive, HCMV inh -107, FMDV antiviral inconclusive, LASV entry inh inconclusive
CCC(=O)N1CCc2cc(S(=O)(=O)CCC(=O)N(C)c3ccc(OC)cc3)ccc21	none
O=[N+]([O-])c1c(Nc2ccccn2)cc(Cl)c2nonc12	HCMV inh -105, FMDV antiviral 13µM, LASV entry inh inconclusive
NC(=O)[C@@H]1CCCNc2c(F)cc([N+](=O)[O-])cc2C(=O)N[C@@H](CO)C(=O)NCC(=O)N1	none
COc1cc(C)nc(N(Cc2ccccc2)S(=O)(=O)c2ccc(C)cc2)n1	HCMV inh inconclusive (no result: MARV entry inh, LASV entry inh)
Cc1ccc([C@H]2C[C@@H](O)[C@H](n3cc(COC(=O)c4ccccc4)nn3)CN2CC2CCCCC2)cc1	HCMV inh -89.0 (no result: MARV entry inh)
CSc1ccc(CNC(C)(C)CO)cc1	none
Cn1c(=O)c2c(nc(SCCN3CCOCC3)n2Cc2ccccc2)n(C)c1=O	MARV entry inh 1.1µM
CCOC(=O)C1=C(c2ccccc2)NC(=O)NC1c1ccc(O)c(Cl)c1 (stereo not given)	HCMV inh -101.6, FMDV antiviral 8.91µM (no result: MARV entry inh, LASV entry inh)
COc1ccc(S(=O)(=O)N2CCCC(C(=O)NCc3ccncc3)C2)cc1Cl (stereo not given)	HCMV inh -66 (no result: FMDV antiviral)
O=C(CC1S/C(=N/N=C/c2cccs2)NC1=O)Nc1ccc(Cl)cc1 (stereo not given)	none
Cc1c(C(=O)OCC(=O)c2c(N)n(CC(C)C)c(=O)n(C)c2=O)oc2ccccc12	MARV entry inh 10µM, HCMV inh -64, FMDV antiviral inconclusive
CCC[C@@H](CNC)NC[C@H](Cc1ccccc1)NCCCCc1ccccc1	HCMV inh inconclusive (no result: MARV entry inh, LASV entry inh)
O=C(NCc1ccc2c(c1)OCO2)c1ccccc1Cl	none
Cn1c(N)c(C(=O)CSc2nn(-c3ccccc3)c(=S)s2)c(=O)n(C)c1=O	MARV entry inh inconclusive, HCMV inh inconclusive, FMDV antiviral 25µM, LASV entry inh inconclusive
CC(C)(C)NC(=O)C1c2ccccc2OCC(=O)N1Cc1ccccn1 (stereo not given)	none (no result: MARV entry inh, LASV entry inh)
CCCCOc1ccc(-c2c(C#N)c(N)nc(SCC(N)=O)c2C#N)cc1	MARV entry inh inconclusive, FMDV antiviral inconclusive, LASV entry inh 4.5µM
COc1ccc(CNC(=O)c2nc(S(=O)(=O)Cc3ccccc3)ncc2Cl)cc1	HCMV inh -95.1, FMDV antiviral 22.4µM, LASV entry inh inconclusive
O=C(COc1cccc2cccnc12)Nc1nccs1	LASV entry inh inconclusive
COc1cccc(C(=O)NC(c2ccc(Cl)cc2)c2cc(Cl)c3cccnc3c2O)c1 (stereo not given)	HCMV inh inconclusive, LASV entry inh inconclusive (no result: MARV entry inh)
CCN(C(=O)CCS(=O)(=O)c1cc2c(cc1C)NC(=O)CO2)c1cccc(C)c1	HCMV inh -103 (no result: MARV entry inh)
CCC(=O)NC(c1ccc(OC)cc1)c1cc(Cl)c2cccnc2c1O (stereo not given)	MARV entry inh 2.24µM, LASV entry inh 2.82µM
Cc1ccccc1NC(=S)c1ccc2ccccc2n1	HCMV inh -62.8 (no result: MARV entry inh, LASV entry inh)
CCCCCCNC(=O)O[C@H]1Cn2c(=O)n(CCCCCC)c(=O)n2[C@@H]2CN(S(=O)(=O)c3ccc(C)cc3)C[C@]12O	HCMV inh -103, FMDV antiviral inconclusive (no result: MARV entry inh, LASV entry inh)
O=C(NNc1c2ccccc2nc2ccccc12)c1ccccc1O	MARV entry inh inconclusive, LASV entry inh inconclusive
O=C1N/C(=N/N=C/c2ccccc2O)SC1Cc1ccc(F)cc1 (stereo not given)	MARV entry inh inconclusive, HCMV inh -66, LASV entry inh inconclusive
COc1ccc(N(CC(=O)NCCSc2ccccn2)S(=O)(=O)c2ccc(C)cc2)cc1OC	HCMV inh -60
CCN1C[C@@H]2[C@@H]3C(=O)N(Cc4ccccc4)C(=O)[C@@H]3[C@](Cc3ccccc3)(C1=O)N2C(=O)c1ccccc1	none (no result: MARV entry inh, LASV entry inh)
Cc1nc2ncnn2c(C)c1CCC(=O)N1CCc2ccccc21	none
COc1cccc(N/C(SCc2cccc([N+](=O)[O-])c2)=C(/C#N)C(N)=O)c1	MARV entry inh inconclusive, FMDV antiviral 35µM, LASV entry inh inconclusive
O=[N+]([O-])c1ccc(-c2nc(Cl)c3c(n2)CCCC3)o1	HCMV inh -69.0 (no result: MARV entry inh, LASV entry inh)
CCC(=O)NC(c1ccco1)c1cc(Cl)c2cccnc2c1O (stereo not given)	MARV entry inh inconclusive, HCMV inh -97.2, LASV entry inh inconclusive
